Compounds with a hit are over-represented: about 20% of the library has one in this group of screens.
Pf growth 96h = P. falciparum growth inhibition at 96 hour, primary screen for plastid delayed-death inhibitors; P. falciparum luciferase reporter growth, 96 h; Potency, µM (highest dose often 28.7 µM), for inactives: top-dose activity change, negative = inhibition, hits mostly inhibitors; actives 6.9% (n = 320,000); AID 504834; note: potency is the fitted concentration of half-maximal effect; % is set by controls: 0 for no effect and ±100 for the full control effect
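P. falciparum expressing integrated firefly luciferase grown in erythrocytes (2% hematocrit, 0.05% parasitemia final) with compounds for 96 hours at 37 C, 5% CO2. Growth inhibition read as loss of luminescence after adding luciferase detection reagent.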
HCMV antiviral = human cytomegalovirus inhibition. HFF cells, HCMV-luciferase reporter, 72 h; stronger effect = lower value. activity change, negative = inhibition, % at 57.5 µM. actives 4.5% (n = 410,000). AID 1259415; in the data active = activity change below about -60%; inconclusive = no clear call, values can overlap the other calls; inactive = above about -39%; note: % is set by controls: 0 for no effect and ±100 for the full control effect
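Human foreskin fibroblasts infected with luciferase-reporter HCMV at MOI 1 PFU/cell, compounds at two doses. Luciferase measured 72 h post infection; normalized to buffer-only basal and Salinomycin (10uM) controls.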
Shiga toxin inh = Shiga toxin inhibition. Vero cells, Shiga toxin protein synthesis inhibition reporter. actives 9.2% (n = 290,000). inhibition, % at 38.7 µM; in the data active = inhibition mostly above about 28%, no sharp cut-off; inactive = mostly below about 43%; note: 0% is about no effect
Pf growth 48h = inhibits P. falciparum growth in the first generation, 48 h; P. falciparum luciferase growth in erythrocytes, 48 h; Potency, µM (doses to about 28.7 µM), without a hit: top-dose activity change, negative = inhibition, hits mostly inhibitors; actives 5.9% (n = 310,000); note: potency is the fitted concentration of half-maximal effect; % is set by controls: 0 for no effect and ±100 for the full control effect
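Parasite viability was followed by luminescence of a genomically integrated firefly luciferase. Cultures held 0.1% parasitemia at 2% hematocrit (final), incubated under 5% CO2 at 37 C.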
CHX counter-1 = counter-screen hit for Shiga toxin inhibitors, cycloheximide; max response, %; actives 12% (n = 300,000); cell reporter, cycloheximide protein synthesis inhibition counterscreen; AID 2314; in the data active = max response mostly above about 13%, no sharp cut-off; inactive = mostly below about 14%; note: read at 38.3 µM for the half of the compounds with a filed dose; 0% is about no effect
CHX counter-2 = protein synthesis counter-screen activity for Shiga toxin hits | shares compounds with Shiga toxin inh | Cycloheximide counterscreen, protein synthesis reporter, Shiga toxin assay | Potency, µM (top dose mostly 38.3 µM), inactives show top-dose activity (activation), hits mostly activators | actives 3% (n = 510); calls by dose curve; note: potency is the fitted concentration of half-maximal effect; 0% is about no effect
* hit, by the source's call; ? = inconclusive; . = no result given; + = active, no number; [ ] = dose if it differs, or a comment. Unless noted, calls come from the whole dose curve; as a rule, active = well fitted inhibition curve with a large enough effect; inconclusive = small, poorly fitted or top-dose-only effect, or another doubt; inactive = no such curve, though single readings can be large or run the other way.

SMILES	Pf growth 96h	HCMV antiviral	Shiga toxin inh	Pf growth 48h	CHX counter-1	CHX counter-2
CCOc1ccc(C(c2nnnn2Cc2ccccc2)N2CCN(C(=O)c3ccco3)CC2)cc1 (stereo not drawn)	.	-4	.	.	.	.
COc1cccc2c1C(=O)c1c(O)c3c(c(O)c1C2=O)C[C@@](O)(C(=O)CO)C[C@@H]3O[C@H]1C[C@H](N)[C@H](O)[C@H](C)O1	0.093µM*	-98*	38*	0.15µM*	10*	0%[76.6 µM]
Cc1cccc(OCCCC(=O)Nc2nccs2)c1C	?	-2	29*	49%	7	-2%
CC(=O)C(C(=O)Nc1c(C)cccc1C)N(Cc1ccco1)C(=O)C(=O)c1ccccc1 (stereo not drawn)	.	-12	.	.	.	.
COc1ccc(CCNC(=O)c2cc(C3CC3)nc3c2cnn3C(C)C)cc1	?	-29	.	?	.	.
NC(=O)C1CCN(C(=O)C2c3ccccc3C(=O)N3CCc4ccccc4C23)CC1 (stereo not drawn)	-25%	18	46*	-2%	1	-5%
NC(=O)C1CCCN(C(=O)c2ccc(NC(=O)c3cccs3)cc2)C1 (stereo not drawn)	?	-16	.	-5%	.	.
CCn1cc(C(=O)NCCCOC(C)C)c(=O)c2cc(S(=O)(=O)N(C)C3CCCCC3)ccc21	.	0	.	.	.	.
CCN1C(=O)c2cccc3c(S(=O)(=O)N(C(C)=O)c4ccc(OC(C)=O)cc4)ccc1c23	.	210	.	.	.	.
Cc1ccc2c(c1)N(CCC(=O)NC1CCCCC1)C(=O)CO2	-7%	-14	-3	-2%	-4	.
Cc1ccc(NC(=O)CN2CCc3ccccc3C2)cc1F	12%	-10	29	8%	10	.
CN(CC1CCCCO1)C(=O)c1cc(COc2ccc(F)cc2Cl)on1 (stereo not drawn)	26%	24	-11	?	-2	.
Cc1ccc(N(CC(=O)NCc2ccco2)C(=O)CCC(=O)Nc2nccs2)c(C)c1	18%	-39	27*	-24%	9	-1%
COc1ccc(NC(=O)c2cc(-c3cc(C)cc(F)c3)n[nH]2)cc1OC	.	-23	.	.	.	.
Cc1cccc(N2CCN(C(=O)c3cnn(-c4ccccc4Cl)c3C3CCN(C(=O)OC(C)(C)C)CC3)CC2C)c1 (stereo not drawn)	.	0	.	.	.	.
Cc1ccc(NN2C(=O)C=C(c3ccccc3)C2=O)cc1	44%	5	-7	?	-12	.
O=C(Nc1nc2ccccc2s1)c1cc2c(s1)-c1ccccc1OC2	?	-26	30	.	-1	.
COC(=O)c1ccc(C)c(NC(=O)CCSc2ccc(Cl)cc2)c1	-9%	-18	100*	-1%	10	-3%
Cc1ccc(Oc2nn[nH]n2)cc1	27%	2	47*	3%	-2	2%
CNC(=O)c1cc2c(s1)CCCCCC2	3%	8	7	-10%	7	.
CC(=O)[C@@H]1[C@@H]2C(=O)N(c3ccc(F)c(Cl)c3)C(=O)[C@@H]2C2c3ccccc3C=CN21 (stereo partly drawn)	?	25	+	?	-3	-1%
COc1ccc(C2=NN(C(=O)c3ccco3)C(c3cc4ccccc4nc3Cl)C2)cc1 (stereo not drawn)	11%	.	28*	-11%	5	0%
C/C1=C\[C@@H](O)C(C(C)C)C(OC(=O)c2ccc(O)cc2)C/C(C)=C/CC1 (stereo partly drawn)	.	.	24*	.	4	?
COc1ccc(-c2nc(NC(=O)CSc3nnc4ccccn34)ns2)cc1	?	-5	44*	-7%	2	?
Cc1ccc(C)c(OCCC(=O)OCC(=O)NCCc2ccc(S(N)(=O)=O)cc2)c1	34%	-39	.	2%	.	.
C[C@@H]1CN([C@H](C)CO)C(=O)CCCn2nncc2CO[C@H]1CN(C)Cc1ccncc1	.	22	.	.	.	.
COC(=O)c1ccc(NC(=O)Cc2ccc(F)cc2)cc1	59%[1.15 µM]	-36	151*	-34%[1.15 µM]	14	?
O=C(NCCc1c[nH]c2ccccc12)C(F)(F)F	38%	38	43*	0%	10	-1%
C(=N\Nc1nncn1/N=C/c1ccco1)/c1ccco1	-18%	-36	-12	-6%	-1	.
CCn1ccc(C(=O)NC2=NCCS2)n1	44%	38	31*	42%	17	6%

High-throughput results (PubChem BioAssay)
